SMILES strings stand for the structures. About 3,300 (8.5%) of roughly 39,000 compounds were called active. For the sample, actives were picked, then their nearest neighbours and some compounds at random.

The test system of the assay is HepG2. Nature of the assay: cytotoxicity call (relative viability < 0.9). Conditions: 10 µM.
Turning to `C[C@@H]1CN([C@H](C)CO)C(=O)c2cc(NC(=O)Cc3cn(C)c4ccccc34)ccc2O[C@H]1CN(C)C(=O)Nc1cccc2ccccc12`, the cytotoxicity call is “inactive”.

With `Cc1noc(C)c1S(=O)(=O)Nc1ccc2c(c1)C(=O)N([C@H](C)CO)C[C@@H](C)[C@@H](CN(C)Cc1ccc3c(c1)OCO3)O2`, the cytotoxicity call was “inactive”.

For the compound `C[C@H]1CN([C@@H](C)CO)C(=O)Cc2cc(NC(=O)Nc3cccc4ccccc34)ccc2O[C@H]1CN(C)Cc1ccncc1`, the cytotoxicity call was “inactive”.

For `Cc1noc(C)c1NC(=O)Nc1ccc2c(c1)C(=O)N([C@H](C)CO)C[C@H](C)[C@H](CN(C)S(=O)(=O)c1cn(C)cn1)O2`, the cytotoxicity call was “inactive”.

As for `C[C@@H]1CCCCO[C@@H](CN(C)Cc2ccc(C(F)(F)F)cc2)[C@H](C)CN([C@@H](C)CO)C(=O)c2cc(NS(=O)(=O)c3ccccc3)ccc2O1`, the cytotoxicity call was “active”.

For `C[C@@H]1CCCCO[C@@H](CN(C)C(=O)CCCN(C)C)[C@@H](C)CN([C@H](C)CO)C(=O)c2cc(N(C)C)ccc2O1`, the cytotoxicity call is “inactive”.

Regarding `COc1cccc2c1C(=O)c1c(O)c3c(c(O)c1C2=O)C[C@](O)(C(=O)CO)C[C@H]3O[C@H]1C[C@@H](N)[C@@H](O)[C@@H](C)O1`, the cytotoxicity call was “active”.

Take `CCCN(C)C[C@H]1OCCCC[C@H](C)Oc2ccc(NC(=O)c3ccccc3)cc2C(=O)N([C@@H](C)CO)C[C@H]1C`: the cytotoxicity call was “inactive”.

As for `C[C@H](O)C#Cc1ccc2c(c1)O[C@@H](CN(C)C(=O)c1ccncc1)[C@H](C)CN([C@@H](C)CO)S2(=O)=O`, the cytotoxicity call was “inactive”.

As to `C[C@@H]1CN([C@@H](C)CO)C(=O)c2cc(C#CCN(C)C)cnc2O[C@H]1CN(C)Cc1ccc(C(=O)O)cc1`, the cytotoxicity call was “inactive”.

As for `C[C@H](CO)N1C[C@H](C)[C@@H](CN(C)S(=O)(=O)c2ccccc2)Oc2ncc(-c3cccc(C(=O)N(C)C)c3)cc2C1=O`, the cytotoxicity call was “inactive”.

Turning to `CCN(CC)CCOc1ccc(C(=C(Cl)c2ccccc2)c2ccccc2)cc1.O=C(O)CC(O)(CC(=O)O)C(=O)O`, the cytotoxicity call is “active”.

In the case of `COc1ccc(NC(=O)N(C)C[C@H]2Oc3c(NC(=O)C4CCOCC4)cccc3C(=O)N([C@@H](C)CO)C[C@@H]2C)cc1`, the cytotoxicity call was “inactive”.

With `C[C@H](CO)N1C[C@H](C)[C@@H](CN(C)C(=O)Nc2ccccc2C(F)(F)F)OCc2ccccc2-c2ccccc2C1=O`, the cytotoxicity call is “inactive”.

Regarding `C[C@H](CO)N1C[C@H](C)[C@@H](CN(C)C(=O)Nc2cccc(Cl)c2Cl)OCc2ccccc2-c2ccccc2C1=O`, the cytotoxicity call was “inactive”.

Take `CO[C@@H]1CN(C)C(=O)c2cc(NS(=O)(=O)CC(F)(F)F)ccc2OC[C@H](C)N(Cc2cccnc2)C[C@@H]1C`: the cytotoxicity call is “inactive”.

As for `O=C(Nc1ccc(C(F)(F)F)cc1)Nc1ccc2c(c1)[C@@H]1C[C@@H](CC(=O)N3CCc4ccccc4C3)O[C@H](CO)[C@@H]1O2`, the cytotoxicity call is “active”.

`C[C@H]1CN([C@@H](C)CO)C(=O)c2cccc(NS(=O)(=O)c3ccc(Cl)cc3)c2O[C@@H]1CN(C)C(=O)Nc1cccc2ccccc12`: the cytotoxicity call is “inactive”.

In the case of `C[C@@H]1CCCCO[C@H](CN(C)S(=O)(=O)c2ccc(F)cc2)[C@@H](C)CN([C@H](C)CO)C(=O)c2cc(NC(=O)Cc3ccccc3)ccc2O1`, the cytotoxicity call is “active”.

Turning to `CN1CCN(C(=O)C[C@H]2C=C[C@H](NS(=O)(=O)c3cccc(F)c3)[C@@H](CO)O2)CC1`, the cytotoxicity call was “inactive”.

Consider `Cc1ccc(C(=O)N(CCCN)[C@@H](c2oc3cc(Cl)ccc3c(=O)c2Cc2ccccc2)C(C)C)cc1`, for which the cytotoxicity call is “active”.

With `C#CCSC1=N[C@@]2(COCc3ccc(OC)cc3)Oc3ccccc3[C@H]([C@H]2CO[Si](C)(C)C(C)(C)C)N1C(=O)c1ccccc1`, the cytotoxicity call is “inactive”.

For `COc1cc2ccc(=O)oc2c(OC)c1OC`, the cytotoxicity call is “inactive”.

For `CN1C(=O)c2cc(NC(=O)Cc3cccs3)ccc2OC[C@H]2O[C@@H](CC(=O)NCc3ccc(-c4ccccc4)cc3)CC[C@@H]21`, the cytotoxicity call was “inactive”.

`COc1ccc2cc1Oc1ccc(cc1)C[C@H]1c3c(cc4c(c3Oc3cc5c(cc3OC)CCN(C)[C@@H]5C2)OCO4)CCN1C`: the cytotoxicity call was “inactive”.

For `CC(C)(C)OC(=O)C[C@@H]1CC=CC[C@@H](CC(=O)N[C@H](CO)Cc2ccccc2)C(=O)N[C@@H](C(C)(C)C)COC1=O`, the cytotoxicity call is “inactive”.

As to `C[C@@H]1CN([C@H](C)CO)C(=O)c2cc(NS(=O)(=O)c3ccccc3)ccc2O[C@H]1CN(C)Cc1ccc(-c2ccccc2)cc1`, the cytotoxicity call is “inactive”.

Consider `C[C@H]1CN([C@@H](C)CO)C(=O)c2c(c3ccccc3n2C)-c2ccccc2CO[C@H]1CN(C)Cc1ccc(Oc2ccccc2)cc1`, for which the cytotoxicity call is “inactive”.

As to `CCCN(C)C[C@H]1OCCCC[C@@H](C)Oc2ccc(NC(=O)Cc3ccccc3)cc2C(=O)N([C@H](C)CO)C[C@H]1C`, the cytotoxicity call is “inactive”.

For the compound `COc1ccc(S(=O)(=O)N(C)C[C@@H]2Oc3ccc(NC(=O)Nc4c(C)noc4C)cc3CC(=O)N([C@H](C)CO)C[C@@H]2C)cc1`, the cytotoxicity call is “inactive”.

`COCC#Cc1cnc2c(c1)C(=O)N([C@H](C)CO)C[C@@H](C)[C@@H](CN(C)C(=O)CCN1CCCCC1)O2`: the cytotoxicity call is “inactive”.

For the compound `COCCOC(=O)N1C(=O)[C@@]2(c3cc(C#CCNC(N)=O)ccc31)[C@H](C(=O)N1CCc3cc(OC)c(OC)cc3C1)[C@H]1C(=O)O[C@H](c3ccccc3)[C@H](c3ccccc3)N1[C@@H]2c1ccccc1OCCO`, the cytotoxicity call is “inactive”.

Take `O=C(NO)c1ccc(C(=O)N/N=C/[C@H](O)[C@H](O)[C@@H](O)[C@@H](O)CO)cc1`: the cytotoxicity call is “inactive”.

On to `C[C@H](CO)N1C[C@H](C)[C@H](CN(C)C(=O)Nc2cccc3ccccc23)Oc2ccc(NC(=O)Cc3cn(C)c4ccccc34)cc2C1=O`, for which the cytotoxicity call was “inactive”.

Regarding `COc1cc2c(=O)c(-c3ccc4c(c3)OCO4)coc2c2c1OC(C)(C)C=C2`, the cytotoxicity call was “active”.

Consider `C=CCC[C@H](Cc1ccc(F)cc1)C(=O)OC[C@@H](Cc1c[nH]c2ccccc12)NC(=O)[C@H](CC=C)CC(=O)N(CCO)Cc1ccccc1`, for which the cytotoxicity call was “active”.

In the case of `CC(C)n1c(C=CC(O)CC(O)CC(=O)[O-])c(-c2ccc(F)cc2)c2ccccc21.[Na+]` (configuration not stated), the cytotoxicity call is “active”.

As to `COc1ccc(S(=O)(=O)N(C)C[C@@H]2Oc3c(NC(=O)Nc4cccc5ccccc45)cccc3C(=O)N([C@@H](C)CO)C[C@H]2C)cc1OC`, the cytotoxicity call is “inactive”.

For `C[C@@H]1CCCCO[C@H](CN(C)Cc2ccc(Cl)c(Cl)c2)[C@H](C)CN([C@@H](C)CO)C(=O)c2cc(NS(C)(=O)=O)ccc2O1`, the cytotoxicity call was “active”.

As for `C[C@@H]1CCCCO[C@H](CN(C)C(=O)NC2CCCCC2)[C@H](C)CN([C@H](C)CO)C(=O)c2cc(NC(=O)CCC(F)(F)F)ccc2O1`, the cytotoxicity call is “inactive”.

As for `C[C@@H]1CCCCO[C@@H](CN(C)Cc2ccc(Cl)c(Cl)c2)[C@H](C)CN([C@H](C)CO)C(=O)c2cc(NC(=O)c3ccccc3)ccc2O1`, the cytotoxicity call is “inactive”.

For the compound `C[C@@H]1CN([C@H](C)CO)C(=O)Cc2cc(NC(=O)Nc3ccc(F)cc3)ccc2O[C@@H]1CN(C)Cc1ccc(Oc2ccccc2)cc1`, the cytotoxicity call was “active”.

On to `C[C@H]1CN([C@@H](C)CO)C(=O)Cc2cc(NS(=O)(=O)c3cccs3)ccc2O[C@H]1CN(C)Cc1ccc(Oc2ccccc2)cc1`, for which the cytotoxicity call is “inactive”.

For the compound `Cc1noc(C)c1NC(=O)N(C)C[C@H]1Oc2ccc(NC(=O)C3CC3)cc2C(=O)N([C@H](C)CO)C[C@@H]1C`, the cytotoxicity call is “inactive”.

For `COc1cccc(C(=O)Nc2ccc3c(c2)C(=O)N(C)[C@@H]2CC[C@@H](CC(=O)NCC4CC4)O[C@@H]2CO3)c1`, the cytotoxicity call was “inactive”.

For the compound `COc1ccc(S(=O)(=O)N(C)C[C@H]2Oc3ccc(NS(=O)(=O)c4ccc(F)cc4)cc3CC(=O)N([C@H](C)CO)C[C@@H]2C)cc1`, the cytotoxicity call was “inactive”.

`C[C@@H]1CCCCO[C@H](CN(C)C(=O)C2CCCCC2)[C@@H](C)CN([C@@H](C)CO)C(=O)c2cc(NS(=O)(=O)c3ccc(F)cc3)ccc2O1`: the cytotoxicity call was “inactive”.

As for `C[C@@H]1CCCCO[C@@H](CN(C)Cc2ccc(Cl)c(Cl)c2)[C@@H](C)CN([C@@H](C)CO)C(=O)c2cc(NC(=O)Cc3ccccc3)ccc2O1`, the cytotoxicity call is “inactive”.

With `C[C@@H]1CN([C@H](C)CO)C(=O)Cc2cc(NC(=O)Cc3ccccc3)ccc2O[C@H]1CN(C)Cc1ccc(Oc2ccccc2)cc1`, the cytotoxicity call is “inactive”.

Take `COc1ccc(S(=O)(=O)Nc2ccc3c(c2)C(=O)N([C@H](C)CO)C[C@H](C)[C@H](CN(C)Cc2ccc(-c4ccccc4)cc2)O3)cc1`: the cytotoxicity call is “inactive”.

For `COc1ccc(S(=O)(=O)Nc2ccc3c(c2)CC(=O)N([C@@H](C)CO)C[C@@H](C)[C@@H](CN(C)Cc2ccc(Cl)c(Cl)c2)O3)cc1`, the cytotoxicity call was “active”.

Take `O=C(O)c1ccc(CNc2cn[nH]c(=O)n2)cc1`: the cytotoxicity call was “inactive”.

Take `CCCCCCCCCC(=O)N[C@H]1[C@H](Oc2c3cc4cc2Oc2ccc(cc2Cl)[C@@H](O[C@@H]2O[C@H](CO)[C@@H](O)[C@H](O)[C@H]2NC(C)=O)[C@@H]2NC(=O)[C@H](NC(=O)[C@@H]4NC(=O)[C@H]4NC(=O)[C@@H](Cc5ccc(c(Cl)c5)O3)NC(=O)[C@@H](N)c3ccc(O)c(c3)Oc3cc(O)cc4c3)c3ccc(O)c(c3)-c3c(O[C@H]4O[C@H](CO)[C@@H](O)[C@H](O)[C@@H]4O)cc(O)cc3[C@H](C(=O)O)NC2=O)O[C@H](CO)[C@@H](O)[C@@H]1O`: the cytotoxicity call was “inactive”.

Consider `C[C@@H]1CN([C@@H](C)CO)C(=O)c2cc(NS(=O)(=O)c3ccc(Cl)cc3)ccc2O[C@@H](C)CCCCO[C@@H]1CN(C)S(=O)(=O)c1ccccc1`, for which the cytotoxicity call is “active”.

For `C[C@H]1CN([C@@H](C)CO)C(=O)Cc2cc(NC(=O)Nc3ccc(F)cc3)ccc2O[C@@H]1CN(C)Cc1ccc(C(=O)Nc2ccccc2N)cc1`, the cytotoxicity call was “inactive”.

Take `CN(CC=CC#CC(C)(C)C)Cc1cccc2ccccc12.Cl`: the cytotoxicity call was “inactive”.

Consider `C[C@@H]1CN([C@@H](C)CO)S(=O)(=O)c2ccc(C#Cc3ccncc3)cc2O[C@H]1CN(C)S(=O)(=O)c1ccccc1`, for which the cytotoxicity call is “active”.

`CC(C)NC(=O)Nc1cccc2c1O[C@H](CN(C)Cc1ccc(Oc3ccccc3)cc1)[C@@H](C)CN([C@@H](C)CO)C2=O`: the cytotoxicity call was “active”.

Take `C[C@@H]1CN([C@H](C)CO)S(=O)(=O)c2ccc(Br)cc2O[C@H]1CN(C)Cc1cccc(C(=O)O)c1`: the cytotoxicity call was “inactive”.

As for `C[C@@H]1CCCCO[C@@H](CN(C)C(=O)c2ccncc2)[C@H](C)CN([C@H](C)CO)C(=O)c2cc(NS(C)(=O)=O)ccc2O1`, the cytotoxicity call was “inactive”.

On to `C[C@@H]1CN([C@H](C)CO)C(=O)c2cc(NS(=O)(=O)c3ccc(Cl)cc3)ccc2O[C@@H](C)CCCCO[C@H]1CN(C)C(=O)Nc1ccc2c(c1)OCO2`, for which the cytotoxicity call was “inactive”.

In the case of `C[C@@H]1CCCCO[C@H](CN(C)S(=O)(=O)c2cccs2)[C@H](C)CN([C@H](C)CO)C(=O)c2cc(NC(=O)NC3CCCCC3)ccc2O1`, the cytotoxicity call is “inactive”.

Take `C[C@H](CO)N1C[C@H](C)[C@@H](CN(C)Cc2ccncc2)Oc2c(NC(=O)c3cnccn3)cccc2C1=O`: the cytotoxicity call is “inactive”.

As for `COc1ccc(CN(C)C[C@@H]2OCCCC[C@@H](C)Oc3ccc(NS(=O)(=O)c4ccc(Cl)cc4)cc3C(=O)N([C@H](C)CO)C[C@@H]2C)cc1`, the cytotoxicity call was “inactive”.

With `O=C(C[C@H]1C=C[C@H](NC(=O)c2cnccn2)[C@H](CO)O1)NCc1ccccc1F`, the cytotoxicity call was “inactive”.

Take `C[C@@H]1CN([C@H](C)CO)C(=O)c2cc(NC(=O)Nc3ccccc3)ccc2O[C@@H](C)CCCCO[C@@H]1CN(C)Cc1ccc2c(c1)OCO2`: the cytotoxicity call is “inactive”.

In the case of `COc1ccc(S(=O)(=O)Nc2ccc3c(c2)CC(=O)N([C@H](C)CO)C[C@@H](C)[C@H](CN(C)Cc2ccc(-c4ccccc4)cc2)O3)cc1`, the cytotoxicity call is “active”.
